Measurements taken from PubChem BioAssay.

test: PSAC antagonists in infected red cells, primary screen, cell-based, P. falciparum Indochina, OD700, 18 h (AID 1157); details: P. falciparum Indochina infected erythrocytes, osmotic lysis OD700, 18 h; higher = more signal, called active from +8 up or from −8 down

z-score, inactive:
CCC(CC)C(O)C1C=CC2C(=O)NC(=O)C2N1Nc1ccc(Cl)cc1Cl (stereo unspecified) 1.24, C=C(CCCC)/C(=C/C[C@@H](OC(=O)c1ccncc1)c1ccc(OCCO)cc1)c1cc(C(=O)OC)ccc1OC 0.969, CO[C@H]1O[C@H](CO)[C@@H](OC(=O)Nc2cccc(F)c2)[C@H](OC(=O)Nc2ccccc2)[C@@H]1OC(=O)Nc1ccccc1 1.4, C=C(COC)C(=O)CC[C@@H](OC(C)=O)c1ccc(CO)o1 -0.38, COC(=O)[C@H](Cc1ccccc1)N1CC2=C[C@@H](C3CC3)n3c(=O)n(C)c(=O)n3[C@H]2[C@@H]1[C@@H](O)Cc1ccccc1 1.58, C=C[C@H](CO[Si](CC)(CC)CC)N(Cc1ccc(OC(C)=O)c(OC)c1)S(=O)(=O)c1ccc(Br)cc1 -1.39, C=CCOC(=O)[C@H]1[C@@H]2C(=O)O[C@@H](c3ccccc3)[C@@H](c3ccccc3)N2[C@@H](c2ccc(OCCOC(=O)[C@H]3C[C@H]4C(=O)N[C@@H](CCCCNC(C)=O)C(=O)N4[C@H]3c3ccc(O)cc3)cc2)[C@]12C(=O)Nc1ccc(I)cc12 -0.214, CC(C)C(O)C1C=CC2C(=O)NC(=O)C2N1Nc1ccc(Cl)cc1Cl (stereo unspecified) 0.997, COc1ccc([Si](C)(C)[C@H]2[C@H](CCO)O[C@@]3(C(=O)N(Cc4ccc(N(C=O)c5ccccc5)cc4)c4ccccc43)[C@@H]2C)cc1 1.87, CC(C)C(O)C1C=CC2C(=O)N(c3ccccc3)C(=O)C2N1Nc1ccc([N+](=O)[O-])cc1 (stereo unspecified) 0.779, CC(C)C[C@@H]1NC(=O)[C@H](C(C)C)NC(=O)[C@@]23C(=O)N[C@@H](Cc4ccccc4)C2[C@H](C)[C@@]2(C)O[C@H]2C3/C=C/CC/C=C/CNC1=O (stereo partly specified) 0.771, CC1(C)[C@@H]2CC(C(O)C3C=CC4C(=O)N(c5ccccc5)C(=O)C4N3Nc3ccc([N+](=O)[O-])cc3)=C[C@H]1C2 (stereo partly specified) 1.56, COc1ccccc1CN1C(=O)c2ccccc2[C@@]2(Cc3ccccc3N(CC(C)C)C2=O)[C@@H]1c1ccc(CO)cc1 0.109, CC1CC/C=C\[C@H]2OC34C=CCN(C(C)(C)C)C(=O)[C@H]3N(C(C)CO)C(=O)[C@@H]4C2C(=O)O1 (stereo partly specified) 0.355, O=C(NCCO)C1=C[C@H](Oc2ccccc2I)[C@@H](O)[C@H](N(Cc2ccco2)C(=O)Cc2ccccc2)C1 0.304, CN(C)CCCC[C@@H]1NC(=O)[C@H]2C[C@@H](C(=O)NCCCCCCN)[C@@H](c3ccc(O)cc3)N2C1=O 0.0314, COC(=O)C(CC#Cc1ccc2c(c1)[C@]1(C(=O)N2)[C@H](c2ccc(OCCO)cc2)N2[C@H](c3ccccc3)[C@H](c3ccccc3)OC(=O)[C@H]2[C@@H]1C(=O)N1CCc2cc(OC)c(OC)cc2C1)C(=O)OC 0.754, [N-]=[N+]=Nc1ccccc1[C@H]1OC(c2ccc(OCCCO)cc2)=N[C@@]1(CCS(=O)(=O)c1ccccc1)C(N)=O 2.16, COC(=O)[C@@]1(Cc2ccc(F)cc2)[C@H]2c3cc(C(=O)N(C)C)n(Cc4ccccc4)c3C[C@H]2CN1C(=O)c1ccccc1 1.23, COc1cc(COC(C)=O)ccc1OC(C)=O -2.3, CN1C(=O)C2C=CC(C(O)C#Cc3ccccc3)N(N3CCCCC3)C2C1=O (stereo unspecified) 1.17, NC(=O)NCC#Cc1ccc2c(c1)[C@]1(C(=O)N2)[C@H](C(N)=O)[C@H]2C(=O)O[C@H](c3ccccc3)[C@H](c3ccccc3)N2[C@@H]1c1ccc(O)cc1 0.124, CO[C@H]1O[C@H](CO)[C@@H](OC(=O)Nc2ccc(Oc3ccccc3)cc2)[C@H](OC(=O)Nc2ccc3c(c2)OCO3)[C@H]1OC(=O)Nc1ccc2c(c1)OCO2 0.397, CC(C)NC(=O)[C@@H]1c2ccccc2C(=O)N(C2Cc3ccccc3C2)[C@H]1c1ccc(CO)cc1 0.182, CCCc1cc2c(n1Cc1cc(F)cc(F)c1)C(C)C1CN(C(=O)c3ccccc3)C(C)(C(=O)OC)C21 (stereo unspecified) 0.251, [N-]=[N+]=Nc1ccccc1[C@@H]1OC(c2ccc(OCCCO)cc2)=N[C@]1(CCS(=O)(=O)c1ccccc1)C(N)=O 5.2
